# Data reported in PubChem BioAssay AID1508622 (National Center for Advancing Translational Sciences (NCATS), 2021).
# Unmarked numbers belong to inactive results. Calls of active or inactive are those of the source. Calls follow the shape of the dose curve; as a rule, active = well fitted activation curve with a large enough effect; inconclusive = small, poorly fitted or top-dose-only effect; inactive = no such curve, though single readings can be large or run the other way.
# Assay: Confirmatory qHTS for Identification of Small Molecule Activators of Huntingtin-Antisense Promoter Activity
# Conditions: HEK293 HTT-AS promoter firefly luciferase reporter, 24 h; series mostly up to 57.5 µM; activity change, positive = activation: at the top concentration
# How it was run: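 Plated reporter HEK293 cells (24 h) received library compounds at up to 57.5 uM final or 50 uM PTC124, incubated 24 h at 37C; firefly luciferase luminescence was then recorded with Dual-Glo reagent.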
# Potency is read from the fitted curve at half-maximal effect.
Structure (SMILES),"activity change, positive = activation [%]",Potency
O=C(COCc1cc(-c2cccs2)on1)N1CCN(c2cccc(Cl)c2)CC1,-13.4,–
Cn1c(SCc2ccc(F)cc2)nc2ccc(C(=O)NCc3ccc(F)cc3)cc21,-69.3,–
COc1cc(NC(=O)c2cc3c(s2)-c2ccccc2OC3)cc(OC)c1OC,-24,–
CCCSCCCNC(=O)c1cc2n(n1)CCCN(Cc1ccc(C)cc1)C2=O,-52.8,–
CCc1ccccc1-n1c(SCC(=O)Nc2ccc(C)cc2)nc2n[nH]c(C)c2c1=N,-43.3,–
Cc1cc(Nc2sc(C(=O)c3ccc(F)cc3)c(N)c2C(=O)Nc2ccc(F)cc2)ccc1Cl,-75.4,–
CCOc1ccccc1NS(=O)(=O)c1ccc2c(c1)CC(C)N2C(=O)C1CC1 (stereo not drawn),-55.1,–
Cc1ccc(C2=CC(c3ccc(Cl)cc3)n3nc(-c4ccc(C)cc4)nc3N2)cc1 (stereo not drawn),-3.5,–
CCCCN(C)C(=O)C1CCC(CNS(=O)(=O)c2ccc(Cl)cc2)CC1 (stereo not drawn),-34.2,–
Cc1nnc(N2CCC(C(=O)NCCc3ccccc3Cl)CC2)c2nn(-c3ccccc3)c(C)c12,-37.7,–
O=C(CSc1nccn1Cc1ccco1)Nc1cc(C(F)(F)F)ccc1Cl,-1,–
COc1ccc(Cn2c(CO)cnc2SCc2ccc(F)cc2)cc1,-83.9,–
COc1ccc(C(=O)Oc2c(Sc3ccccc3)c(C)nn2-c2ccccc2)c(OC)c1,-31.5,–
COc1cc(OC)c(OC)cc1CN1CCc2nc(N3CCN(c4ncccn4)CC3)ncc2C1,-35.1,–
CCOCCCNC(=O)Nc1cc(C(=O)NCc2ccc(C(C)C)cc2)ccc1N1CCCC1,-55,–
CCCCOc1ccc(CNC(=O)Cc2ccc(NC(=O)N3CCSc4ncccc43)cc2)cc1,-27.6,–
Cc1cc(C)cc(OCCn2c(C3CC(=O)N(c4ccccc4Cl)C3)nc3ccccc32)c1 (stereo not drawn),-37.7,–
COCCNc1nc(NCc2cccc(Cl)c2)c2cnn(C)c2n1,-37.8,–
COc1ccc(-c2noc(N3CCN(c4cccc(Cl)c4)CC3)n2)cc1OC,-54.7,–

Structure (SMILES),"activity change, positive = activation [%]",Potency
CCOc1cc(CNC(=O)c2sc3ncnc(N(C)C4CCCCC4)c3c2C)ccc1OC,-26.3,–
O=C(Nc1ccc(Cl)c(Cl)c1)N(Cc1c[nH]c2ccccc12)C1CCCCC1,–,2.39 µM (active)
CCOc1ccc(-c2nc(CSCC(=O)NCCc3ccccc3)c(C)o2)cc1,-47.2,–
Cc1c(Cl)cccc1-n1ncc(C(=O)Nc2ccc(F)cc2F)c1C1CCN(C(=O)OC(C)(C)C)CC1,-27.8,–
Cc1ccc(Cn2c(SCc3ccc(C(=O)N4CCCCC4)cc3)nc3ccncc32)cc1,-91.1,–
COc1ccc(CCNC(=O)c2cc3sccc3n2Cc2ccc(Cl)cc2)cc1OC,-23.9,–
O=c1c(-c2ccc(O)cc2)coc2cc(O)ccc12,–,8.49 µM (active)
COC(=O)C1=C(CS(=O)(=O)c2ccc(C)cc2C)NC(=O)NC1c1ccc(C)cc1 (stereo not drawn),-41.9,–
Cc1cccc(N2CCN(C(=O)c3ccc4c(c3)N(Cc3cccc(Cl)c3)C(=O)c3ccccc3S4=O)CC2C)c1 (stereo not drawn),-32.2,–
Cc1ccccc1Nc1c(-c2cccnc2)nc2cccc(C)n12,-54.6,–
CC(=O)C1=C(c2ccc(Cl)c(Cl)c2)N(C(C)=O)n2c(C)nnc2S1,-74.3,–
COc1cc(CNC(=O)c2ccc3nc(Cc4ccccc4)oc3c2)cc(OC)c1OC,-68.9,–
Cc1ccc(C)c(-n2nnc(C(=O)Nc3ccc(Br)cc3)c2C)c1,-81.3,–
CC(=O)Nc1cccc(NC(=O)CSc2nccn2Cc2ccccc2)c1,-54.9,–
COc1ccc(-c2noc(N3CCN(c4ccc(C)cc4)C(C)C3)n2)cc1OC (stereo not drawn),-35.1,–
O=S(=O)(c1ccc(-c2csc(=Nc3ccc(OC(F)(F)Cl)cc3)n2CCCO)cc1)N1CCCC1,-71.2,–
COc1cc2c(cc1OC)C(COc1ccc(C(C)C)cc1)N(C(=O)COc1ccccc1)CC2 (stereo not drawn),-20.4,–
COc1ccc(CCNC(=O)Cn2nc(C)c3c(C)n(-c4ccc(C)cc4)nc3c2=O)c(OC)c1,-88.8,–
CCc1ccc(NC(=O)c2ccc3oc(=O)n(Cc4ccccc4)c3c2)cc1,-41.5,–
